Records with an inconclusive call do not appear. Entries that show only a call come without a potency. The source made the active and inactive calls. Calls come from the whole dose curve; as a rule, active = well fitted curve in the direction sought with a large enough effect; inconclusive = small, poorly fitted or top-dose-only effect, or another doubt; inactive = no such curve, though single readings can be large; an effect the other way counts as inactive or inconclusive.
What was measured:
[1] = test system: Zika virus NS2B-NS3 protease; experiment: Primary screen GU AMC qHTS for Zika virus inhibitors (AID 1347154); details: Zika NS2B-NS3 unlinked protease, AMC fluorogenic substrate; series mostly up to 54.1 µM; note: nearly all actives have a fitted effect of over 70% in size
In short: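 Unlinked Zika NS2B hydrophilic domain–NS3 protease complex at 25 nM in 10 mM Tris-HCl pH 8.0, 0.01% Tween 20, with an AMC peptide substrate. Fluorescence change (340/450 nm) over 15 min at room temperature, normalized to controls, fitted to 4-parameter Hill.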

[2] = qHTS to identify inhibitors of the type 1 interferon - major histocompatibility complex class I in skeletal muscle: primary screen against the NCATS Mechanism Interrogation Plate v5.0 (MIPE) Libary (AID 1347411); details: iHSKM cells + IFN-b, HiBiT-tagged MHC-I luminescence, 24 h; series mostly up to 45.8 µM; note: nearly all actives have a fitted effect of over 65% in size
In short: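 Luminescence from HiBiT-tagged endogenous HLA-B*08:01 served as the MHC class I read-out. CRISPR-engineered C25cl48 human myoblasts received 4.0 ng/ml IFN-beta plus compound for 24 hrs, with an 11-point, 1:3 series topping at 46 uM final.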

| SMILES | Potency [1] | Potency [2] |
| --- | --- | --- |
| Cc1cc(NC(=O)Nc2ccc(N(C)C)cc2)c2cc(F)cc(F)c2n1 | inactive | inactive |
| CC(NCCc1ccc(O)cc1)C(O)c1ccc(O)cc1 (stereo unspecified) | inactive | inactive |
| O=C1CCCC(=O)C1C(=O)c1ccc(C(F)(F)F)cc1[N+](=O)[O-] | inactive | inactive |
| CCC(=O)NCC[C@@H]1CCc2ccc3c(c21)CCO3 | inactive | inactive |
| COc1cc2c(cc1OC)CC(=O)N(CCCN(C)C[C@H]1Cc3cc(OC)c(OC)cc31)CC2 | inactive | inactive |
| O=C(NC[C@H](O)CO)c1ccncc1Nc1ccc(I)cc1F | inactive | inactive |
| COC1CCC(C(=O)c2ccc3nc4c(cc3c2)CCCO4)CC1 (stereo unspecified) | inactive | inactive |
| CC[C@@H]([C@H](C)O)n1ncn(-c2ccc(N3CCN(c4ccc(OCC5CO[C@@](Cn6cncn6)(c6ccc(F)cc6F)C5)cc4)CC3)cc2)c1=O (stereo partly specified) | inactive | inactive |
| CC[C@H](C)C(=O)O[C@H]1C[C@H](O)C=C2C=C[C@H](C)[C@H](CC[C@@H](O)C[C@@H](O)CC(=O)O)[C@H]21 | inactive | inactive |
| CC1CNc2c(cccc2S(=O)(=O)N[C@@H](CCCN=C(N)N)C(=O)N2CC[C@@H](C)C[C@@H]2C(=O)O)C1 (stereo partly specified) | inactive | inactive |
| CN1CC(=O)NC1=NC(=O)Nc1cccc(Cl)c1 | inactive | inactive |
| CCCC1OC2C[C@@H]3[C@H]4CCC5=CC(=O)C=C[C@]5(C)[C@H]4C(O)C[C@]3(C)[C@]2(C(=O)CO)O1 (stereo partly specified) | inactive | inactive |
| O=C(O)c1nc(=O)[nH]c(=O)[nH]1 | inactive | inactive |

From PubChem BioAssay (NCATS)
